HepG2 tox – qHTS for Inhibitors of TGF-b: Cytotox Counterscreen; hit rate 0.76% among 410,000; HepG2 CAGA-GFP viability, ATP luminescence, 18 h; Potency, µM (top dose mostly 46.1 µM), actives largely listed as cytotoxic; AID 588856, 2011
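HepG2 CAGA-GFP cells (1000/well, DMEM with 1% FBS) received compound, then TGF-beta at 500 pg/mL final, and were incubated 18 hours at 37 degrees C. Viability was read by CellTiter-Glo luminescence. Media-only wells were set as complete cell-killing and DMSO as no toxicity.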
ATXN2 expr inh – Primary qHTS for Inhibitors of ATXN expression; Potency, µM (highest dose often 57 µM), usual class: inhibitors; hit rate 0.72% among 360,000; HEK-293 ATXN2-luciferase reporter, luminescence, 24 h; note: nearly all actives have a fitted effect of over 55% in size
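qHTS (up to 57 uM final) was run with 24 h compound exposure of reporter cells at 37 °C. Each well was multiplexed: SteadyGlo luminescence measured ATXN2-luciferase expression after a fluorogenic Gly-Phe-AFC viability readout (25 uM final).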
ATXN viability – Viability Counterscreen for Primary qHTS for Inhibitors of ATXN expression; S2 cells (HEK-293 line with an ATXN2-luciferase reporter) viability, CellTiter-Fluor protease fluorescence, 24 h; hit rate 0.49% among 400,000; Potency, µM (titrated, usually from 56.7 µM), most hits filed as cytotoxic; note: nearly all actives have a fitted effect of over 40% in size
VP16 counter – VP16 counterscreen qHTS for inhibitors of ROR gamma transcriptional activity; Potency, µM (series often up to 53.6 µM), most hits filed as inhibitors; AID 2546, 2010; hit rate 3.5% among 310,000; Drosophila S2 Gal4-VP16 UAS-luciferase, luminescence, 20 h;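 note: Gal4-VP16 expression switched on by copper sulfate through the metallothionein promoter; nearly all actives have a fitted effect of over 50% in size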
TGFb inhibitor – qHTS for Inhibitors of TGF-b. HepG2 CAGA-GFP TGF-b/SMAD3 reporter, GFP fluorescence, 18 h; TGF-beta stimulated, 500 pg/mL final. Potency, µM (top dose mostly 46.1 µM), usual class: inhibitors. hit rate 1.2% among 410,000. AID 588855, 2011; note: nearly all actives have a fitted effect of over 65% in size
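Inhibition was scored as loss of TGF-beta-induced (500 pg/mL final, 18 hours, 37 degrees C) GFP in HEPG2 cells carrying a CAGA-GFP reporter, in DMEM with 1% FBS. Well GFP was summed per cell; Activity was normalised to unstimulated and stimulated DMSO wells, then concentration-response fitting.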
RORg inh – qHTS for inhibitors of ROR gamma transcriptional activity | Nuclear receptor ROR-gamma (Mus musculus), P51450 | Drosophila S2 Gal4-RORgamma UAS-luciferase reporter, 20 h | Potency, µM (top dose mostly 53.6 µM), usual class: inhibitors | hit rate 5.4% among 310,000 | AID 2551, 2010; note: nearly all actives have a fitted effect of over 60% in size
Target sequence (P51450 whole entry, looked up, the tested form may be a part): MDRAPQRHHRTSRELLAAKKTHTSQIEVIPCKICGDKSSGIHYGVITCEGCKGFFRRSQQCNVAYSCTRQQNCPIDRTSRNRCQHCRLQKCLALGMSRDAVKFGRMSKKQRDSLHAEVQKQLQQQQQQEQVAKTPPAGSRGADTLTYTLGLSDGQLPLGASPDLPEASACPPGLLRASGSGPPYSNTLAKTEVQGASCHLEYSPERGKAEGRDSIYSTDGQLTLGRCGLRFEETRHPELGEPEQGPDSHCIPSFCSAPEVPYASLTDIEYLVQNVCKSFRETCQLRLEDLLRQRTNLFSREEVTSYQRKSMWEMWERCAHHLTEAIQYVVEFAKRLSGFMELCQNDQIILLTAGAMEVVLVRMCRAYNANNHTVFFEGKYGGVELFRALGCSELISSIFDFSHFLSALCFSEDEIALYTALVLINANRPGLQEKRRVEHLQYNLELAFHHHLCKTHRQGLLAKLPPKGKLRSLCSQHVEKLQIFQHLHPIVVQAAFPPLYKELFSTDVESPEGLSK
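Stable Schneider cell line, Gal4 DNA-binding domain fused to ROR gamma, UAS-luciferase. Cmpd 1 hr RT → CuSO4 700 uM final → 20 hr RT → luciferase reagent 10 min → luminescence.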
A number is an active result; 0 = inactive; ? = inconclusive; - = no result shown; [ ] = another dose, or the depositor's remark. This is a sample that favours compounds with a hit; in the whole collection about 6.1% have one here. Calls come from the whole dose curve; as a rule, active = well fitted curve in the direction sought with a large enough effect; inconclusive = small, poorly fitted or top-dose-only effect, or another doubt; inactive = no such curve, though single readings can be large; an effect the other way counts as inactive or inconclusive.

SMILES	HepG2 tox	ATXN2 expr inh	ATXN viability	VP16 counter	TGFb inhibitor	RORg inh
COc1ccc(Cc2n[nH]c(=S)n2-c2cc(C)ccc2C)cc1OC	0	0	0	-	0	-
COc1cccc2cc(-c3nc4sc5c(c4c(=O)[nH]3)CCC(C(C)(C)C)C5)c(=O)oc12 (centres undefined)	0	-	-	-	0	-
O=C(N/N=C/c1ccc(OC(=O)c2ccc([N+](=O)[O-])cc2)cc1)c1cccnc1	0	0	0	0	0	0
C/C(=N\NC(=O)c1ccc(Cl)c(Cl)c1)c1ccc(Br)s1	0	?	0	0.63µM	0	0.63µM
CC(C)COCc1ccc(O)c2ncccc12	0	?	0	1µM	10µM	0.71µM
COCCn1c(=S)[nH]c2sc3c(c2c1=O)CCC(C)C3 (centres undefined)	0	0	0	1.3µM	0	1.1µM
CCn1cc(C2=NC(CCSC)CO2)c2ccccc21 (centres undefined)	0	0	0	?	0	7.94µM
N#C/C(=N\Nc1ccccc1)C(N)=S	0	0	0	?	?	12.6µM
COc1ccc(-c2csc3ncnc(Nc4ccc(OC)c(OC)c4)c23)cc1	0	?	?	-	10µM	-
CCCc1ccc(OC(=O)c2ccc(O)cc2Cl)cc1	0	0	0	4µM	?	0.89µM
O=C(CCCN1C(=O)/C(=C/c2ccccc2Cl)SC1=S)Nc1cccnc1	0	?	14µM	0	0	0.22µM
COc1ccc(CNC(=O)c2cnc3sc(N4CCOCC4)nn3c2=O)cc1	0	-	-	-	0	-
COc1ccc(S(=O)(=O)N2CCC[C@H]2C(=O)N2CCC[C@H]2C(=O)NCc2ccc(F)cc2F)cc1C	-	?	25µM	-	-	-
CCNC(=O)CC1C(=O)N(c2ccc(F)cc2)C(=O)N1CCOC (centres undefined)	0	0	0	-	0	-
COc1cc2nc(N(C)C)c(CNC3CCOC(C)(C)C3)cc2c(OC)c1OC (centres undefined)	-	-	0	-	-	-
Cc1cc(NC(=O)CN(C)S(=O)(=O)c2ccc3c(c2)CCCC(=O)N3)ccc1Br	0	15.8µM	-	-	0	-
COc1cc(/C=N/NC(=O)c2ccncc2)ccc1OC(=O)c1cccc(Br)c1	0	0	0	0	0	0
O=C(N/N=C/c1cccs1)c1cncc(Br)c1	0	0[11.3 µM]	0	2µM	0	1µM
Cc1c(C(=O)N2CCCC2)oc2c1-c1nn(CC(=O)NC(C)c3ccccc3)cc1CC2 (centres undefined)	0	-	-	-	?	-
O=C(N/N=C/C=C/c1ccccc1[N+](=O)[O-])c1cccs1	0	0	0	?	0	?
COC(=O)c1ccc(-c2noc(CN(Cc3nccn3C)C(C)C)n2)cc1	0	0	0	0	0	10µM
CC(=O)c1ccc(N2CCN(C(=S)Nc3cccc(F)c3)CC2)cc1	0	0	0	0	0	14µM
Cc1ccc(-n2nc(C(=O)Nc3ccc(Cl)cn3)c3c4ccccc4n(C)c3c2=O)cc1	0	0	0	-	0	-
CC(=O)ON(C(C)=O)c1ccc(/C=C2\C=Cc3ccccc32)cc1	0	-	-	-	0	-
Cc1csc(-c2nnc(Nc3ccc(Oc4ncccc4-c4ccnc(N)n4)cc3)c3ccccc23)c1	-	12µM	-	-	-	-
SMILES	HepG2 tox	ATXN2 expr inh	ATXN viability	VP16 counter	TGFb inhibitor	RORg inh
CN(C)c1ccc(C(=O)N/N=C/c2cc(Br)cc(Br)c2O)cc1	0	3.55µM	0	5.62µM	?	2.82µM
Cc1ccc(-c2nnc(Nc3ccccc3)o2)cc1	0	22µM	0	14µM	0	5µM
COc1ccc(C(=O)CC(=O)C(=O)Nc2ccc([N+](=O)[O-])cc2C)cc1	0	0	0	11µM	0	5.6µM
O=[N+]([O-])C(/C=C(\Cl)[N+](=O)[O-])=C1N(Cc2ccc(Cl)nc2)CCN1Cc1ccc(Cl)nc1	20µM	0	0	?	?	?
O=c1c2ccccc2nc(-c2cccc(Cl)c2)n1O	0	0	0	-	0	0[0.365 µM]
O=C(CN1C(=O)/C(=C/c2ccc(Cl)cc2)SC1=S)NC1C=CS(=O)(=O)C1 (centres undefined)	0	-	?	?	0	0
C1=CN2CC=Cc3cc(/C=C/c4ccnc5ccccc45)cc(c32)C1	0	-	-	-	0	-
Cc1nc(NS(=O)(=O)c2ccccc2)sc1C(=O)NNS(=O)(=O)c1ccccc1	0	0	0	0	0	0
O=C(NNC(=S)Nc1ccccc1)NNC(=S)Nc1ccccc1	0	0	0	0[10 µM]	0	0
Cc1sc2ccccc2[n+]1CC(=O)c1ccc(F)cc1	0	-	-	-	0	-
OCCCCNCc1ccc(OCc2ccc(Cl)cc2Cl)cc1	10µM	25µM	25µM	0	?	?
CN(C)c1ccc(/C=C/c2cc(Cl)nc3ccccc23)cc1	0	-	-	-	?	-
Cc1nnc(Sc2cc(NCCO)c([N+](=O)[O-])c3nonc23)s1	0	0[11.3 µM]	-	?	?	3.16µM
Oc1ccc(C[C@H]2CN([C@@H](Cc3ccccc3)CN3CCCC3CN3C(=S)NC[C@@H]3Cc3ccccc3)C(=S)N2CCc2ccccc2)cc1 (some centres undefined)	-	0	?	-	-	-
Cc1ccc(-c2cc3nccc(-c4cc([N+](=O)[O-])ccc4O)n3n2)cc1	0	?	?	-	?	-
O=C1N[C@@H](c2ccccc2)COC(=O)[C@@H](Cc2ccc(F)cc2)CC/C=C/C[C@H]1CC(=O)N(CCO)Cc1ccccc1	0	0	?	-	?	-
CC(C)C(NC(=O)/C=C/c1cccc([N+](=O)[O-])c1)C(C)C	0	0	?	0	0	?
O=C(Nc1ccc2nc3n(c(=O)c2c1)CCCCC3)c1cc([N+](=O)[O-])ccc1F	13µM	?	-	0	?	0
Cc1ccc(NC(=S)c2nc3ccccc3s2)cc1	0	0	0	2µM	?	1µM
COc1cccc(NC(=S)Nc2cc(C(=O)O)ccc2N2CC3CC(C2)c2cccc(=O)n2C3)c1 (centres undefined)	0	-	0	0	0	0
O=C1C2C3C=CC(C4CC34)C2C(=O)N1/N=C/c1ccc([N+](=O)[O-])o1 (centres undefined)	0	?	?	10µM	0	13µM
Cc1ccc(-c2nnc(SCC(=O)N/N=C/c3ccc(C)s3)n2-c2ccc(C)cc2)cc1	0	0	?	?	?	18µM

Bioassay records deposited in PubChem BioAssay by National Center for Advancing Translational Sciences (NCATS).
